Out of some 63,000 compounds screened, about 1,100 (1.7%) were called active. The sample holds actives, similar compounds and a random draw of the others, so the mix is not that of the screen. Results with a measured potency or affinity are listed apart. Unmarked numbers belong to inactive results.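 The calls were made as follows: active = compounds whose percent cytotoxicity in the single-dose primary screen, scaled between solvent and toxic-drug controls, exceeds 50; inactive = the rest.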
Assay: cytotoxicity in KRAS-transformed pancreatic duct cells, primary screen, cell-based, fluorescence, HTS (AID 431);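 also: 0% = DMSO solvent wells and 100% = doxorubicin-treated wells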
Conditions: HPDE-C7K KRASV12 cells, Alamar Blue viability, 48 h; at 10 µM; active compounds read high

Row | Structure (SMILES) | cytotoxicity
1 | C=CCn1sc(N)c(C(=O)OCC)c1=S | 9%
2 | O=C(CN1C(=O)c2ccccc2S1(=O)=O)NC1CCCCCC1 | 1.2%
3 | Cc1ccc(CN(Cc2cccnc2)C(=O)CN2C(=O)COc3ccccc32)o1 | -12.5%
4 | Cc1ccc(S(=O)(=O)NCC(=O)OCC(=O)c2cccs2)cc1 | 4.8%
5 | COc1ccc(NC(=O)Cn2nnc(-c3ccccc3NC(=O)c3cccs3)n2)cc1 | 9.5%
6 | Cc1oc2cc(O)cc(C)c2c(=O)c1-c1cnn(-c2ccccc2)c1 | 61.3% (active)
7 | c1ccc(N(c2ccccc2)c2nc(N3CCCC3)nc(-n3ccnc3)n2)cc1 | 1.4%
8 | N#Cc1nc(-c2ccc(F)cc2)oc1NCc1ccccc1 | -1.5%
9 | COc1cc(-c2nnc(-c3ccc(S(=O)(=O)c4ccccc4)cc3)o2)cc(OC)c1OC | -1.1%
10 | Cc1ccc2nc(NCc3ccccc3)[nH]c2c1 | 85% (active)
11 | CCOC(=O)c1c(N)sc(C(=O)N2CCOCC2)c1C | -10.1%
12 | Cc1nc(NCC2CCCO2)c2nnn(Cc3ccccc3)c2n1 (centres undefined) | -0.3%
13 | CC1Cc2ccccc2N1C(=O)CN1C(=O)NC(C)(c2ccc3c(c2)OCCO3)C1=O (centres undefined) | 1.8%
14 | COc1ccc(-c2nc(C#N)c(NCCCN3CCOCC3)o2)cc1 | 0.5%
15 | COC(=O)c1ccc(Cl)c(NS(=O)(=O)c2ccc3c(c2)OCCO3)c1 | 63.6% (active)
16 | O=C(O)CCN(CCC(=O)O)S(=O)(=O)c1ccccc1 | -5.5%
17 | CCc1ccc2c(c1)C(C)=CC(C)(C)N2 | -4.3%
18 | CN(C)c1ncc(C(=O)O)cn1 | 21.7%
19 | Cc1cc(C(=O)CSc2nnc(NCc3ccccc3)s2)c(C)n1C | 65.2% (active)
20 | C=CCn1c(N)c(C(=O)Nc2ccccc2)c2nc3ccccc3nc21 | 60.6% (active)
21 | CCCSc1nnc(NC(=O)Nc2ccc(F)cc2)s1 | 75.2% (active)
22 | CCOC(=O)c1cnc(SCC(=O)Nc2sc(C)c(C)c2C#N)nc1N | -2.2%

Row | Structure (SMILES) | cytotoxicity
23 | c1ccc2c(c1)ncn2Cc1nnc2sc(-c3ccncc3)nn12 | 0.8%
24 | CCOc1ccc(C2=Nn3c(nnc3-c3ccccc3OC)SC2)cc1 | 66.6% (active)
25 | C=CCn1c(=N)n(CC(=O)OC)c2ccccc21 | 8.1%
26 | CCCS(=O)(=O)N1CCCC(C(=O)NCc2ccc3c(c2)OCO3)C1 (centres undefined) | -6.2%
27 | COc1ccc(CCNC(=O)c2cnccn2)cc1 | -0.7%
28 | O=C(Nc1ccccc1Cl)c1cnccn1 | -6.1%
29 | Cc1ccc(S(=O)(=O)N(C)Cc2nc(-c3ccc(Br)cc3)no2)cc1 | -5%
30 | CC(=O)NC1CCN(C(=O)N2CCCC2)CC1 | 7.7%
31 | CCOc1ccc(NC(=O)N2CCC(n3c(=O)[nH]c4ccccc43)CC2)cc1 | -0.2%
32 | CC(C)OC(=O)CSc1nnc(-c2cnccn2)n1C | -7.5%
33 | OC(CN1CCOCC1)CN1CCOCC1 | 13.2%
34 | c1ccc2c(c1)[nH]c1c(N3CCCC3)ncnc12 | 20%
35 | O=c1oc(-c2cccs2)nc2sc3c(c12)CCC3 | 33%
36 | COc1ccc(S(=O)(=O)N(CC(=O)N2CCN(C)CC2)C2CCCCC2)cc1OC | 0.2%
37 | CCSC1=C(C#N)C2(CCCC2)C(C#N)=C(N)N1 | 18.9%
38 | COc1cc(C2C(C(=O)OC(C)C)=C(C)Nc3ncnn32)cc(OC)c1OC (centres undefined) | 3.4%
39 | O=C(c1ccc(F)cc1)N(Cc1ccccc1)C1CCS(=O)(=O)C1 (centres undefined) | -7.8%
40 | Nc1c(C(=O)NC2CCCC2)sc2nc(-c3cccs3)ccc12 | 12.2%
41 | CC1CCCCN1S(=O)(=O)c1ccc(C(=O)Nc2nnc(-c3ccccc3Cl)o2)cc1 (centres undefined) | 56.7% (active)
42 | O=C(Nc1cc(C(F)(F)F)ccc1N1CCOCC1)c1cccnc1 | 2.2%
43 | Cc1cc(C(=O)NCCCN2CCOCC2)n(-c2ccccc2)n1 | -11.4%
44 | CC(=O)Oc1c(S(=O)(=O)c2ccc(C)cc2)c(C)nn1-c1ccccc1 | -4.8%

Row | Structure (SMILES) | cytotoxicity
45 | COc1ccc(NC(=O)CSc2nnc(-c3ccco3)n2C)cc1 | 0.5%
46 | COC(=O)C1=C(C)N(C)C(C)=C(C(=O)OC)C1c1ccncc1 | -1%
47 | COc1ccc(NC(=O)CS(=O)CC(=O)NCc2cccc(C(F)(F)F)c2)cc1 (centres undefined) | 1%
48 | CCc1ccc(OCC(=O)N(C)C)c(Br)c1 | 7%
49 | CCc1cc(C(=O)Cc2nc3ccccc3[nH]2)c(O)cc1O | 20%
50 | O=S(=O)(c1ccc(-c2cn3ccccc3n2)cc1)N1CCOCC1 | -9.8%
51 | CC1Cn2c(nnc2-c2cccc(Cl)c2)S1 (centres undefined) | 3.6%
52 | COc1ccccc1NC(=O)COc1ccc(C(=O)OCC(=O)N2CCCC2=O)cc1OC | -27.1%
53 | COc1ccccc1-c1noc(-c2ccccc2C(=O)N2CCOCC2)n1 | -11.4%
54 | Cc1cc(Nc2ccccc2)n(-c2nc3ccccc3[nH]2)n1 | 1.5%
55 | CC(C)(C)c1ccc(C(=O)N2CCC(C(=O)NCC3CCCO3)CC2)cc1 (centres undefined) | -1.9%
56 | Cc1ccc(-c2nnn(CC(=O)Nc3ccc(S(=O)(=O)N4CCC(C)CC4)cc3)n2)cc1 | -2.5%
57 | CCn1c(CN2CCCCCC2=O)nnc1SCc1cnc(-c2ccccc2)s1 | -1.7%
58 | Cc1c(C(=O)OCc2ccccc2)[nH]c2c1C(=O)CC(c1ccco1)C2 (centres undefined) | 68.1% (active)
59 | O=C(O)Cn1cccc1C(=O)c1ccccc1 | -0.1%
60 | c1ccc(-n2nnnc2Sc2n[nH]c(-c3ccncc3)n2)cc1 | -8.6%
61 | CCC(NC(=O)OC(C)(C)C)C(=O)Oc1ccc2c3c(c(=O)oc2c1)CCC3 (centres undefined) | -7.2%
62 | N#Cc1nc(-c2ccc(OCc3ccccc3)cc2)oc1NCCN1CCOCC1 | 12.8%
63 | CCOC(=O)N1CCN(C(=O)Cn2nc(C)c3sc4ccccc4c3c2=O)CC1 | -5%
64 | CCOC(=O)c1[nH]c(C)c(C(=O)c2cc(F)ccc2F)c1C | 70.6% (active)

From PubChem BioAssay AID431 (Sanford-Burnham Center for Chemical Genomics, 2006)
